These results are taken from the supplement of paper PMC12632987.

B1: LC3A_3_1647 (protein)
chain: PEEEVEETVELLREAGHSEETIEAFRETAEALLERGYEEALRVLIEETRELLDLPDEILLAMLEEVLRVIKEEDLSEEEVIEEIRRIARIARSEGEIIEL
B2: LC3A_free_39_2193 (protein)
chain: SAAETEKAKAELLALAAEAGEEAKKLAEEIIKLIGEDLEKLKKLLEALKKAKEAGVDVLEVLKEALELAKELKKQGKSKEEIFEEVLELIEDAINLIPID
B3: LC3A_28_1195 (protein)
chain: SLAEETIKKIREQAKKALEEGDGAVIEVNISKELSDEGIDKILETIKEEAAKLADLESVSIIINVESGVSQENIDKIADTGEEIEEKYPNVTVIIALDED
B4: LC3A_28_898 (protein)
chain: MSALESAEAALAAVRAAVAAGDQAPLVLEVKAPSTEEDTEKLIELLEEIAREASQLTGVTIVIDIDESVSEENQQKLIDKAEELEKKYPNVTVIIALPES
B5: LC3A_28_683 (protein)
chain: SETDESIEKALKKAKEALEKGKPEVIEIKVSGDTTEEELEKILEALEEIAEIANKVPGSAIIIDIDADLPQEFRDKLIDKAEELEEKYPNVTIIFALEER
B6: LC3A_free_0_2122 (protein)
chain: KKTVVEVVVILDESTSKETAEEIYEKLKEKAEELAKEAGAEVESSLSEVDGSYIITIKITLPTDDIDKALELEDKLVETAEEIAKEAGVEATIYSSVYLE
B7: LC3A_3_1412 (protein)
chain: LEERREALLAELRAAGWSEETLAAVEELLEALLARGAEEEAERALELLRAARDLPSERLLEVVEEALRALREEGLSPEEVIALLEELLRVARAEQEIEEL
B8: LC3A_28_1281 (protein)
chain: SEIEEEIERAIKEAKEAKEKGEPAVIEIEVPGDATEEEIEKVIKGLEEIAEILKDIPNQAIVINVDSGVKEEHIDKLVDKAEEIEEKYPNVTVIIALDED
B9: LC3A_3_1385 (protein)
chain: MEEEMEKTLERLREAGHSEETIEAARKALEALIEKGYENSAKTFIELLDELIHLPDELLLELFEDVLELIETEDIDEETLTEKIKEIASVYKNESEIEEL
B10: LC3A_free_26_2139 (protein)
chain: EKFVDIYLIDEAIDALEKAKELAKKIEGIGEKLVKLLEEALKLIEKETLESLEKAIKILKEIKELIEKDKTIDEETKKELLELVTKALEKVEEVVKIMKE
B11: LC3A_3_1411 (protein)
chain: LEERLAATEALLREAGHSEETLAAFRRLVELLLERGAEEEAERVLELVAEAKDISSEDLLAVLEEVIRALEEEGASPEEAVERLEELLRIARAEQEIEEL
B12: LC3A_147_452 (protein)
chain: ATYVITVDVLLRNDPELAERIEEEIKKIGEENGAEVEVEREEIQETPTTTEYFLRVTLKTTDEEKALKALQEVSELLDRTAEEHPESFLGAMISFEKIED
B13: LC3A_28_846 (protein)
chain: SKTEEDIEKALKEAKEAAKKGEPAVIELKVYKGDTEEEIEKIIEALEEIAEILKDLPNQAILINFEEVIDEEHQNKILDKAEEIEKKYPNVTVIIALPEE
B14: LC3A_28_842 (protein)
chain: SKTEENIKKALAEAKEAAEKGESKVITLKVYKGDTEEEIDKIIETLEEIAEILKDLPNQAIIIEFEEPIDPEHQDKIIDKAEEIEKKYPNITVIIALPEE
B15: LC3A_28_844 (protein)
chain: SKTEKDIKEALERAKRAAEEGKSEVITIKVYKGDTEEEINKIIETLEEIAEILKDLPNQAILIDFEEKIDEEHQNKIIDKAEEIEKKYPNITVIIALPEE
B16: LC3A_132_311 (protein)
chain: SEEKYKEIKEELEKKLKEAEKNIKDKEKVEKLLEEIRKLLEEAEEELSPEQVAELYDEVADRLWKLSQKALEAGQEDVALELDAAAIEAASRSLEAEKLI
B17: LC3A_free_46_2418 (protein)
chain: YRGIVEADLLGLTEEQVEEVIERVKEKAKRLEEEYGVKVEVEVEVEKNEDGTYFLRIKVTIEGEDREKVEKAANEVVDLLEKLADEYGAAMIISIEFEEL
B18: LC3A_147_515 (protein)
chain: MYEVDIDILVKREGEEEVLEELEEILEELREEGYEVEVLEKRIEREGDEVFIYVKVLIRAPTPEEAEKAVNRLISRLEELEEKHKDLILGSLISVEKIEP
B19: LC3A_147_484 (protein)
chain: MRVYVDVLVDDEETAEELVRLMEATVEELRAQGIRVELRVEIEEVEPGVYFVEIEVEIEAETEEEEQAAAQRVIDALEAFDEANKDRVLGTLISVEREER

The full ranking holds about 2,300 sequences; the median of “median log2 fold change of GCK-ALFA target abundance (FLAG IP / Myc IP barcode read proportion)” is about 0.095, and the lowest 2% start at about -0.47. The sample as a whole holds a higher share of the lowest values than the screen did.

The target of this test is MAP1LC3A, Q9H492. Nature of the test: median log2 fold change of GCK-ALFA target abundance (FLAG IP / Myc IP barcode read proportion) (log2 ratio); each designed protein is fused to an ALFA-tag nanobody in HEK293 cells to bring the named protein to FLAG-tagged glucokinase (GCK); Myc marks an untargeted standard; higher = target protein stabilised (more abundant). The conditions noted are these: target protein: 3xFLAG-MCP-GCK-ALFA reporter; HEK293 landing pad (RPLP). In outline:
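Sequencing of reverse-transcribed, amplified circular RNA barcodes from anti-FLAG and anti-Myc immunoprecipitates provided the readout for an ALFA-nanobody-fused binder library recombined into HEK293 landing-pad cells. Those cells were induced with 2 μg mL^−1 doxycycline, transfected with a plasmid expressing a FLAG-tagged target and a Myc-tagged standard, and lysed after 48 h. Target abundance is the per-binder median log2 ratio of FLAG to Myc barcode read proportions. Only barcodes at a proportion of ≥10^−7 in both replicates and binders with ≥3 barcodes per replicate were kept, with a 10^−6 pseudocount added before the two replicates were pooled.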
Turning to B1, the “median log2 fold change” value came out at 0.138.
The same measure for B2: 0.242.
With B3, the “median log2 fold change” value came to 0.229.
In the case of B4, the “median log2 fold change” value is 0.201.
To B5 belongs -0.521; to B6, -0.221; to B7, 0.243.
The same measure for B8: -0.286; for B9: 0.082; for B10: 0.132.
With B11, the “median log2 fold change” value was found to be 0.212.
The same measure for B12: -0.0647.
As for B13, the “median log2 fold change” value is -0.293.
Turning to B14, the “median log2 fold change” value was -0.297.
To B15 belongs -0.471; to B16, 0.256.
On to B17, for which the “median log2 fold change” value worked out at 0.196.
Turning to B18, the “median log2 fold change” value was -0.205.
B19: the “median log2 fold change” value was -0.559.
